A selection: hits, their analogues and other compounds. The true share with any hit is near 4.8%.
PfHsp90 yeast 2: growth inhibition of yeast expressing Plasmodium Hsp90; S. cerevisiae expressing PfHsp90, BacTiter-Glo ATP, 48 h; yeast lacking PDR1 and PDR3 efflux regulators; AID 504621; hit rate 0.32% among 310,000; inhibition, % at 9.4 µM;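 active means every replicate shows inhibition above about 80%, whatever the replicate mean, limit read from the data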;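 further: 0% = DMSO neutral controls and 100% = 20 µM radicicol positive controls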
tim23-1 inh: growth inhibitors of tim23-1 mutant yeast; S. cerevisiae tim23-1 growth, BacTiter-Glo luminescence, 24 h; hit rate 1.3% among 330,000; inhibition, % at 20 µM;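 active means growth inhibition of the mutant yeast at or above 50%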;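 further: temperature-sensitive mutant grown at 25 °C; plate controls were DMSO-treated mutant yeast for no effect and medium wells lacking yeast for full effect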
NALP1 yeast inh: blocks the NALP1 inflammasome reconstituted in yeast; S. cerevisiae NALP1/ASC/caspase-1 growth, X-gal OD620, 72 h; inhibition, % at 10 µM; hit rate 0.61% among 280,000; AID 2071; in the data active means inhibition mostly above about 24%, no sharp cut-off; inactive means mostly below about 32%
TIM10 inh: inhibits growth of TIM10 yeast strain; inhibition, % at 10 µM; hit rate 1.4% among 330,000; S. cerevisiae TIM10 strain growth, BacTiter-Glo luminescence, 24 h;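 active means inhibition of 40% or more at the single tested concentration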;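 further: wild-type TIM10 isogenic control strain grown at permissive 25 °C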
tim10-1 inh: growth inhibitors of tim10-1 mutant yeast; S. cerevisiae tim10-1 ts strain growth, BacTiter-Glo, 24 h; inhibition, % at 20 µM; hit rate 2.2% among 330,000; AID 463190;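 active means inhibition of at least 40%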;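 further: mutant grown at 25 °C; 0% = DMSO wells with yeast and 100% = wells holding no yeast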
SKKanGAS inh: SKKanGAS growth inhibition; S. pyogenes SKKanGAS, kanamycin growth, BacTiter-Glo, 6 h; inhibition, % at 7.5 µM; hit rate 1.3% among 300,000;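 active means mean replicate score, as percent of positive control median, at least 50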;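 further: strain carries kanamycin resistance gene driven by streptokinase promoter and grows in 40 µg/ml kanamycin; loss of luminescence reflects streptokinase promoter inhibition or plain growth inhibition; 0% = median of DMSO wells and 100% = positive control at its reference dose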
* hit, by the source's call.

CC(=O)O[C@H]1C[C@@]2(C)[C@@H](C[C@@H](O)[C@H]3[C@@]4(C)CC[C@@H](O)[C@@H](C)[C@@H]4CC[C@@]32C)/C1=C(\CCC=C(C)C)C(=O)O was read as PfHsp90 yeast 2 1, tim23-1 inh -5, TIM10 inh 7, tim10-1 inh 7 and SKKanGAS inh 109*.
`O=C(c1ccccc1)c1c2c(cc3sc4ccccc4[n+]13)-c1cccc3cccc-2c13` gave PfHsp90 yeast 2 -25 and NALP1 yeast inh 58*.
For CC(O)CNc1nc2c(c(=O)n(C)c(=O)n2C)n1CCc1ccccc1 (stereo not drawn) the results were PfHsp90 yeast 2 7, tim23-1 inh -8, TIM10 inh -14, tim10-1 inh 10 and SKKanGAS inh -3.
Screening COCCCN(CCCN)Cc1ccco1 returned PfHsp90 yeast 2 24, tim23-1 inh -3, NALP1 yeast inh 71*, TIM10 inh -12, tim10-1 inh 19 and SKKanGAS inh -6.
CCn1c(SCC(=O)Nc2ccc(N3CCOCC3)cc2)nnc1-c1ccc(OC)cc1 was read as PfHsp90 yeast 2 10, tim23-1 inh 29, NALP1 yeast inh -6, TIM10 inh 9, tim10-1 inh 8 and SKKanGAS inh 12.
COc1cc(/C=N/NC(=O)[C@H](Cc2c[nH]c3ccccc23)NC(=O)OCC(C)C)cc([N+](=O)[O-])c1O was read as PfHsp90 yeast 2 -3, tim23-1 inh 1, NALP1 yeast inh -20, TIM10 inh -1, tim10-1 inh 27 and SKKanGAS inh 15.
For COc1ccc(Cc2[nH]n3c(=O)cc(C(C)C)nc3c2-c2ccccc2)cc1 the results were PfHsp90 yeast 2 -8, tim23-1 inh -8, NALP1 yeast inh 10, TIM10 inh 4, tim10-1 inh -9 and SKKanGAS inh 91*.
Screening CSc1ccccc1OCc1cc(C(=O)N2CCN(C)C(c3ccccc3)C2)no1 (stereo not drawn) returned PfHsp90 yeast 2 135*, tim23-1 inh 48, NALP1 yeast inh -11, TIM10 inh 6, tim10-1 inh 35 and SKKanGAS inh 3.
For Brc1cc2c(cc1C1Nc3ccccc3C3C=CCC31)OCO2 (stereo not drawn) the results were PfHsp90 yeast 2 17, tim23-1 inh 20, NALP1 yeast inh 15, TIM10 inh 1, tim10-1 inh 34 and SKKanGAS inh 64*.
For CN1CCN(S(=O)(=O)c2ccc(NC(=S)NC(=O)C(C)(C)C)cc2)CC1 the results were PfHsp90 yeast 2 -5, tim23-1 inh 28, NALP1 yeast inh 80*, TIM10 inh 0, tim10-1 inh 24 and SKKanGAS inh -10.
`CN(CC(=O)NCCc1ccccc1)Cc1ccco1` gave PfHsp90 yeast 2 -72, tim23-1 inh -9, NALP1 yeast inh 7, TIM10 inh 8, tim10-1 inh -3 and SKKanGAS inh -11.
C/C(=N\NC(=S)NCc1ccccc1)c1ccc2ccccc2c1OC(F)F was read as PfHsp90 yeast 2 6, tim23-1 inh 34, NALP1 yeast inh -5, TIM10 inh 39, tim10-1 inh 25 and SKKanGAS inh 67*.
For CC(C(=O)NC1C(=O)N2C(C(=O)O)=C(CSc3nnnn3C)CSC12)n1cc(Cl)cn1 (stereo not drawn) the results were PfHsp90 yeast 2 -21, tim23-1 inh 2, NALP1 yeast inh -2, TIM10 inh 6, tim10-1 inh 9 and SKKanGAS inh 105*.
For Cc1ccc(SCC(=O)N2c3ccccc3Sc3ccccc32)cc1 the results were PfHsp90 yeast 2 -3, tim23-1 inh 17, NALP1 yeast inh 18, TIM10 inh 10, tim10-1 inh 3 and SKKanGAS inh 51*.
Screening C=C(C)CNC(=S)N/N=C/c1ccc([N+](=O)[O-])cc1 returned PfHsp90 yeast 2 17, tim23-1 inh -9, NALP1 yeast inh 32*, TIM10 inh -41, tim10-1 inh -16 and SKKanGAS inh 3.
`O=C(CNc1cccc2ccccc12)N/N=C/c1ccc[nH]1` gave PfHsp90 yeast 2 14, tim23-1 inh -5, NALP1 yeast inh 6, TIM10 inh 7, tim10-1 inh -13 and SKKanGAS inh 50*.
`COc1ccc(OCCC(=O)OCC(=O)Nc2ccc(S(=O)(=O)N3CCOCC3)cc2)cc1` gave PfHsp90 yeast 2 9, tim23-1 inh 8, NALP1 yeast inh 12, TIM10 inh -11, tim10-1 inh 11 and SKKanGAS inh 5.
`CN(C)CCCNS(=O)(=O)c1ccc(Cl)s1` gave PfHsp90 yeast 2 4, tim23-1 inh 31, NALP1 yeast inh 30*, TIM10 inh 10, tim10-1 inh 5 and SKKanGAS inh 0.
O=c1[nH][nH]c(-c2ccccc2)c1C=Nc1ccc(C(F)(F)F)cc1 was read as tim23-1 inh 25, NALP1 yeast inh 3, TIM10 inh 4, tim10-1 inh 20 and SKKanGAS inh 8.
`COc1ccc(N2CCN(C(=O)CCNS(=O)(=O)c3cccs3)CC2)cc1` gave PfHsp90 yeast 2 29, tim23-1 inh -7, NALP1 yeast inh -8, TIM10 inh -8, tim10-1 inh -7 and SKKanGAS inh -6.
For O=C1NC(=S)S/C1=C\C=C\c1ccc([N+](=O)[O-])o1 the results were PfHsp90 yeast 2 106*.
`S=c1[nH]nc(-c2cccs2)n1/N=C/c1c(Cl)cccc1Cl` gave PfHsp90 yeast 2 -23, tim23-1 inh 18, NALP1 yeast inh -6, TIM10 inh 13, tim10-1 inh 16 and SKKanGAS inh 63*.
Screening N#CC(C#N)=C1NC2(CCCCC2)Cc2ccccc21 returned PfHsp90 yeast 2 -24, tim23-1 inh 12, NALP1 yeast inh 6, TIM10 inh 24, tim10-1 inh 20 and SKKanGAS inh -6.
For Cc1ccc(-c2nnn(CCOc3cccc(Br)c3)n2)cc1 the results were PfHsp90 yeast 2 3, tim23-1 inh 14, NALP1 yeast inh 15, TIM10 inh -1, tim10-1 inh 5 and SKKanGAS inh 6.
For C(#Cc1ccccc1)CN1CCN(c2ccccn2)CC1 the results were PfHsp90 yeast 2 -33, tim23-1 inh 3, NALP1 yeast inh 8, TIM10 inh 19, tim10-1 inh 14 and SKKanGAS inh 5.
N#CCOc1ccccc1P(=O)(c1ccccc1)c1ccccc1 was read as PfHsp90 yeast 2 12, tim23-1 inh 17, NALP1 yeast inh 30, TIM10 inh 5, tim10-1 inh 30 and SKKanGAS inh 2.
`Cc1ccc(N(C)S(=O)(=O)c2ccc3c(c2)CC(C)N3C(=O)C2CC2)cc1` (stereo not drawn) gave PfHsp90 yeast 2 -21, tim23-1 inh 41, NALP1 yeast inh 16, TIM10 inh 17, tim10-1 inh 32 and SKKanGAS inh 102*.
For CC(=O)c1ccc(OCC(=O)N(C2CCCCC2)C2CCS(=O)(=O)C2)cc1 (stereo not drawn) the results were PfHsp90 yeast 2 -1, tim23-1 inh 10, TIM10 inh -2, tim10-1 inh 18 and SKKanGAS inh -11.
Screening CCC(=O)NNC(=S)NC(=O)c1ccc(C)cc1 returned PfHsp90 yeast 2 9, tim23-1 inh -26, NALP1 yeast inh 6, TIM10 inh 8, tim10-1 inh -6 and SKKanGAS inh 22.
